In PubChem BioAssay (NCI):
The panel holds about 83,000 compounds, 20% with a hit somewhere; the sample as a whole holds those more often.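 Percent growth is the endpoint: 0 to 100 indicates growth inhibition (40 means 60% inhibition), 0 means no net growth, and negative values indicate cell death.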 The source made the active and inactive calls. How the source made its calls: active means growth percent below 10; inactive means the rest.

What follows are compounds tested on HL-60(TB) leukemia (assay: NCI-60 one-dose screen, 48 h (100 = growth as untreated, 0 = no growth, -100 = all killed)). Conditions: 10 µM unless noted.

| SMILES | growth |
| --- | --- |
| CCN(CC)CCCN1C(=O)c2c(c(C)c3c(oc4ccc(OC)cc43)c2C)C1=O | 97.6% (inactive) |
| CCc1nn2c(-c3ccccc3)c(-c3cc(OC)c(OC)c(OC)c3)nc2s1 | 68% (inactive) |
| C#CC#CC#CC#CC#CC#CC#CC#CC[C@@H]1OC[C@@H](COC(=O)O[C@@H](C(=O)O[C@H]2C[C@@]3(O)[C@@H](OC(=O)c4ccccc4)[C@@H]4[C@]5(OC(C)=O)CO[C@@H]5C[C@H](O)[C@@]4(C)C(=O)[C@H](OC(C)=O)C(=C2C)C3(C)C)[C@@H](NC(=O)c2ccccc2)c2ccccc2)O1 | 2.63% (active) |
| COc1cc(-c2ncn(/C=C\c3nnco3)n2)cc(C(F)(F)F)c1 | 11.2% (inactive) |
| Nc1cc2c(cc1Cl)-c1ccc(Cl)cc1C2=O | 75.7% (inactive) |
| Cc1ccc(C(=O)C2C(=O)C3CCC2C3)cc1 (stereo unspecified) | 98.3% (inactive) |
| COc1cccc2c1C(=O)c1c(O)c3c(c(O)c1C2=O)C[C@](O)(C(=O)CO)C[C@H]3O[C@@H]1C[C@@H](NC(=O)CCCN(C)C2(c3ccc(F)cc3)CC3CCC2C3)[C@H](O)[C@@H](C)O1 (stereo partly specified) | 76% (inactive) |
| CCCCN(CC)CC(CC)Nc1cc(OC)cc2cccnc12 (stereo unspecified) | 126% (inactive) |
| CC(C)(C)c1ccc(/C=C/C(=O)Nc2ccc(O)cc2)cc1 | -12.6% (active) |
| Nc1cc2c(cc1Br)-c1cc(Cl)ccc1C2=O | 83.8% (inactive) |
| CC(=O)N[C@H](C(=O)N[C@@H](CCCNC(=N)N)C(=O)N[C@@H](CCCCN)C(=O)N[C@@H](CCCNC(=N)N)C(=O)NC(C(=O)N[C@@H](CC(C)C)C(=O)N[C@@H](CCCNC(=N)N)C(=O)N[C@@]1(C)CCC/C=C\CCC[C@@](C)(C(=O)N[C@@H](CCCNC(=N)N)C(=O)N[C@@H](CCC(=O)O)C(=O)N[C@@H](CC(C)C)C(=O)N[C@H](C(=O)N[C@@H](CCC(=O)O)C(N)=O)C(C)C)NC(=O)[C@H](CCC(N)=O)NC(=O)[C@H](CC(C)C)NC(=O)[C@H](CC(C)C)NC1=O)[C@@H](C)O)C(C)C (stereo partly specified) | -41% (active) |
